Structures are written as SMILES. “And” between values parts separate entries of the source, which are not always exact repeats. Equal entries are not always repeated. The panel holds about 83,000 compounds, 20% with a hit somewhere; the sample as a whole holds those more often.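 How to read the values: 0–100, growth inhibition (40 = 60% inhibited); 0, no net growth; -100 to 0, cell death (-40 = 40% of starting cells died; -100 = all dead).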 The source made the active and inactive calls. How the source made its calls: active means growth percent below 10; inactive means the rest.

The experiment has as its system EKVX NSCLC. Put plainly: NCI-60 one-dose screen, 48 h (100 = growth as untreated, 0 = no growth, -100 = all killed). The following applies: 10 µM unless noted.
For `N#Cc1nc(-c2ccccc2)oc1N1CCC(C2(C(F)(F)F)N=N2)CC1`, the growth is 92.1% (inactive).

Regarding `CNC(=O)c1cc(N2CCc3cc(NC(=O)Nc4ccc(N5CCOCC5)c(C(F)(F)F)c4)ccc32)ccn1`, the growth was 59.6% (inactive). To `O=C(CCCCCCNC(=O)C(O)(O)C(F)(F)F)Nc1ccc(Br)cc1` belongs 33.3% (inactive). To `Cc1csc(/N=C(N)/N=C(\N)c2cccnc2)n1` belongs 82.8% (inactive). For the compound `C=C1CCc2nc(SCC(=O)O)ccc2N1`, the growth is 101% (inactive).

On to `CCCCOc1ccc(S(=O)(=O)N2CCN(c3nc(C)cc(N4CCOCC4)n3)CC2)cc1`, for which the growth is 39.9% (inactive). Regarding `CCn1c2ccc(/C=N/N(C)S(=O)(=O)CCN(C)C)cc2c2cc(/C=N/N(C)S(=O)(=O)CCN(C)C)ccc21`, the growth was 94.7% (inactive). To `NCCNC(=O)c1cccc(COc2ccccc2NC(=O)c2cc(Br)c(Br)[nH]2)c1` belongs 89.9% (inactive); to `CNC(=O)Nc1ccc(Nc2cc(-c3ccc(-n4cccn4)cc3)[nH]n2)c(C)c1`, 109% (inactive). To `CCN(CC)c1ccc(/C=N/NC(=O)c2ccc(S(N)(=O)=O)cc2)c(O)c1` belongs 15.9% (inactive). To `COc1cc(-c2nc(-c3ccccc3)[nH]c2-c2ccnc(NCCCNS(=O)(=O)c3cccc(F)c3)n2)ccc1F` belongs 80.8% (inactive); to `C/C=C/CC(C)C(O)[C@H](NC(=O)[C@@H]1CCCN1C(=O)[C@](C)(CC)NC(=O)CCCCCCCCC)C(=O)N[C@@](C)(CC)C(=O)N[C@@H](CCC(N)=O)C(=O)N[C@H](CCC(N)=O)C(=O)NC(C)(C)C(=O)NC(C)(C)C(=O)N[C@@H](CCC(N)=O)C(=O)N[C@H](CC(C)C)C(=O)N[C@H](CO)CC(C)C` (stereo not given in full), 55.1% (inactive) and -69.6% (active); to `O=S(=O)(NCCCNc1nccc(-c2[nH]c(-c3ccccc3)nc2-c2ccc(F)c(O)c2)n1)c1ccc(C(F)(F)F)cc1`, 69.7% (inactive).

In the case of `N#Cc1c(-c2cccs2)c(C#N)c(=O)n(Cc2nc3ccccc3[nH]2)c1N`, the growth is 90.9% (inactive). The figure for `Cc1ccc2c(n1)C(=O)C(Cl)=C(Nc1ccccc1C(=O)OC(C)(C)C)C2=O` is 28% (inactive). Turning to `Brc1cccc(-c2cc(-c3ccc4c(c3)OC=CO4)[nH]n2)c1`, the growth was 56.7% (inactive). The figure for `CN1CCN(CCCCCC(=O)Nc2nc(-c3cccc(NS(=O)(=O)c4cccc5c(N(C)C)cccc45)c3)cs2)CC1` is 74.7% (inactive); for `O=C(CSc1nnc(-c2ccc(Cl)cc2)n1-c1ccccc1)Nc1ccc(Cl)cc1` it is 49.7% (inactive); for `NC1[C@H]2CN(c3cnc(C(=O)Nc4cc(F)cc5cccnc45)cn3)C[C@@H]12` (stereo not given in full) it is 82.1% (inactive). The figure for `CC1CCN(CC(=O)Nn2c(COc3ccccc3)nc3ccccc3c2=O)CC1` is 86.1% (inactive); for `CCCCSC1=C(Cl)CN(c2ccccc2)C1=O` it is 97.8% (inactive); for `CC1=Cc2ccccc2OC12C=Cc1ccccc1O2` (stereo not given) it is 82.2% (inactive). The figure for `Brc1ccc(-c2cc(-c3ccc4c(c3)OC=CO4)n[nH]2)s1` is 74.6% (inactive); for `CC1=C(C)C(=O)C(Nc2cccc(C(=O)OC(C)(C)C)c2)=CC1=O` it is 81.2% (inactive); for `CCCC/C(=C\c1ccc(O)c(O)c1)C(=O)NC(Cc1ccccc1)C(=O)C(=O)NCCc1ccc(OC)cc1` (stereo not given) it is 83.3% (inactive). On to `CCN(CC)c1ccc(/C=N/NC(=O)c2ccc(NS(C)(=O)=O)cc2)c(O)c1`, for which the growth is 15.6% (inactive). The figure for `O=C(/C=C/C=C/c1csc(Br)n1)NO` is 102% (inactive); for `O=C(CCCCCCNC(=O)C(O)(O)C(F)(F)F)Nc1ncc(-c2ccc(Br)cc2)s1` it is 21.5% (inactive); for `Cc1cc(C)cc(NC2=C(Cl)C(=O)c3nc(C)ccc3C2=O)c1` it is 55.1% (inactive). To `C[C@@H]1OCC2(CCN(c3cnc(C(=O)Nc4cc(F)cc5cccnc45)cn3)CC2)[C@@H]1N` belongs 78.2% (inactive); to `CN1CCN(c2ccc(Nc3nc(NCCCNS(=O)(=O)c4ccccc4)c4sccc4n3)cc2)CC1`, 97.6% (inactive). To `CCCCCCNC(=O)Oc1ccc(/C(=C(/C)c2ccc(OC)cc2)c2ccc(OCCN3CCCCCC3)cc2)cc1` belongs 54.8% (inactive). `O=[N+]([O-])c1ccc(NC(=S)NNC(=S)Nc2ccc(Br)cc2)cc1`: the growth was 83.5% (inactive). To `C#C[C@]1(O)CC[C@H]2[C@@H]3CC=C4c5sc(N6CCN(C)CC6)nc5CC[C@]4(C)[C@H]3CC[C@@]21C` belongs 68.5% (inactive); to `CN1CCN(Cc2ccc(NC(=O)c3cncc(C#Cc4cnc5ccc(NCCO)nn45)c3)cc2C(F)(F)F)CC1`, -0.668% (active); to `C#CCOc1cccc(/C(N)=N/C(N)=N/c2nc3ccccc3s2)c1`, 73.8% (inactive).

As for `NC(N)=NS(=O)(=O)c1ccc(N=Nc2c(N)nn(-c3ccc([N+](=O)[O-])cc3[N+](=O)[O-])c2N)cc1`, the growth was 99% (inactive). The figure for `N#Cc1c(-c2cccs2)cc(-c2cnccn2)nc1SCC(=O)N/N=C/c1cccs1` is 59% (inactive). The figure for `COc1cc(C(=O)c2cc(C(C)=O)c3ccc(C)cn23)cc(OC)c1OC` is 46.5% (inactive). To `Brc1ccc(-c2cc(-c3ccc4c(c3)OCCO4)n[nH]2)s1` belongs 48.4% (inactive).

The record behind these values is PubChem BioAssay (NCI).
